Assay [1] deals with Calcium and integrin-binding protein 1 (Homo sapiens) (UniProt Q99828). Nature of the assay: Primary qHTS for Identification of Calcium Integrin Binding Protein 1 (CIB1) Competitor (AID 1508620).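 Note: GST tagged CIB1 binding a fluorescein labelled alphaIIb integrin peptide tracer; top concentration of the series differs between compounds.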 In outline:
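CIB1-GST (1 uM final) and compound incubated 15 min at room temperature before adding FITC-alphaIIb peptide tracer (100 nM final). Competition for binding read by fluorescence polarization (ex 480, em 540) after another 15 min at room temperature.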
(In general: Quantitative high-throughput screening tests each substance at several concentrations.)

Assay [2] is described as follows: Primary qHTS for small molecule stabilizers of the endoplasmic reticulum resident proteome: Secreted ER Calcium Modulated Protein (SERCaMP) assay (AID 1508630). The method, boiled down: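 GLuc-SERCaMP-expressing SH-SY5Y cells, pretreated 16 h with compound, are challenged with thapsigargin to empty ER calcium stores; after 4 h, coelenterazine is added directly to the medium and luminescence is imaged.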

Assay [3] deals with Cytochrome P450 2D6 (Homo sapiens) (UniProt P10635). Nature of the assay: Cytochrome P450 family 2 subfamily D member 6 (CYP2D6) small molecule antagonists: luciferase biochemical (cell-free) qHTS assay (AID 1645840; active = well fitted curve in the direction sought with a large enough effect in the repeat runs; an effect the other way counts as inactive or inconclusive; note: nearly all actives have a fitted effect of over 55% in size; note: potency is the fitted concentration of half-maximal effect). The method, boiled down: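 P450-Glo luminescent screen: recombinant CYP2D6 enzyme–proluciferin substrate mix preincubated with compound 10 min at room temperature, then NADPH regeneration added for 1 h at room temperature. Detection reagent added for 20 min; luciferin light read as relative luminescence units.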
Chain of Cytochrome P450 2D6 (Homo sapiens) (P10635 whole entry, looked up): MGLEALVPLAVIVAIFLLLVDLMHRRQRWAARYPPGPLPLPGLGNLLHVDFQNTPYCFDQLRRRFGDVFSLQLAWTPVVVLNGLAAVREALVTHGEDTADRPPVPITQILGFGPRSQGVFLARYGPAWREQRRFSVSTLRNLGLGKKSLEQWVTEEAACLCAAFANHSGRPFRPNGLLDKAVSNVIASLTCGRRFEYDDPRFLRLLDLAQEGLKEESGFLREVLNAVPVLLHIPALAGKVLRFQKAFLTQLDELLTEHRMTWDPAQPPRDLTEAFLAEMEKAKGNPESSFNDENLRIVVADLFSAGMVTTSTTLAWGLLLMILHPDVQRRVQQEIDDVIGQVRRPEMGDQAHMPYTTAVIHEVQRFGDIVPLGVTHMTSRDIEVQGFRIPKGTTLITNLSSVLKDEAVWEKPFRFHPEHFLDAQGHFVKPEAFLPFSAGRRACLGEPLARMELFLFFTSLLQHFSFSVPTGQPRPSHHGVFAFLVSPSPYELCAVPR

In assay [4] the target is Cytochrome P450 2C9 (Homo sapiens) (UniProt P11712). The experiment in a line: Cytochrome P450 family 2 subfamily C member 9 (CYP2C9) small molecule antagonists: luciferase biochemical (cell-free) qHTS assay (AID 1645842; active = well fitted curve in the direction sought with a large enough effect in the repeat runs; an effect the other way counts as inactive or inconclusive; note: nearly all actives have a fitted effect of over 55% in size; note: potency is the fitted concentration of half-maximal effect). In outline: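 Luminescence, after 20 min with luciferin detection reagent, reflected CYP2C9 turnover during a 1 h NADPH-driven reaction at 37C. Enzyme-substrate mix contained 0.4% bovine serum albumin and was preincubated with compound 10 min at room temperature.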
Chain of Cytochrome P450 2C9 (Homo sapiens) (P11712 whole entry, looked up): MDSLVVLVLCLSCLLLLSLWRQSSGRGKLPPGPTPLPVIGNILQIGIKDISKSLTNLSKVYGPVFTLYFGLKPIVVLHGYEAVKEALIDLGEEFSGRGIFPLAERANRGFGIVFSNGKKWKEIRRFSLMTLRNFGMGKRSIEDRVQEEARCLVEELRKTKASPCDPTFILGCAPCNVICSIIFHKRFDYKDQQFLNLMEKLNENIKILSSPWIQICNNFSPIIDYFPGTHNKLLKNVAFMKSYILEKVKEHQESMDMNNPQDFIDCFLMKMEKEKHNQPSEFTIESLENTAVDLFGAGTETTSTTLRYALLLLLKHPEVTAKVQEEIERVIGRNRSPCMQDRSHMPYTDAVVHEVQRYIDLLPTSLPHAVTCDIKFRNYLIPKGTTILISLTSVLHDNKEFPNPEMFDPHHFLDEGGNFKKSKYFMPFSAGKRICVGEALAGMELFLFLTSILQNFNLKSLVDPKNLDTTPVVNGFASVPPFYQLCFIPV

Assay [5] in a line: Primary qHTS for inhibitors of nuclear receptor binding SET domain protein 2 (NSD2) in an isogenic RCH-ACV NSD2 p.E1099K mutant (9B) (AID 1645876). Note: nearly all actives have a fitted effect of over 70% in size. Note: potency is the fitted concentration of half-maximal effect.
Assay [6] is described as follows: Primary qHTS for inhibitors of nuclear receptor binding SET domain protein 2 (NSD2) in an RCH-ACV wild type WT cells (2C) (AID 1645877). Note: nearly all actives have a fitted effect of over 70% in size. Note: potency is the fitted concentration of half-maximal effect.
For assay [7], the target named is N-terminal Xaa-Pro-Lys N-methyltransferase 1 (Homo sapiens) (UniProt Q9BV86). The experiment in a line: Confirmatory qHTS for Inhibitors of N-terminal methyltransferase 1 (NTMT1): MTaseGlo Assay (AID 1645874). Note: potency is the fitted concentration of half-maximal effect; nearly all actives have a fitted effect of over 65% in size. In outline: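 Compounds are incubated with 125 nM NTMT1 and 100 uM SAM for 15 min before the SPKRIA peptide (1 uM) starts a 30 min room-temperature methylation. SAH is measured by coupled luciferase luminescence and curves fitted to a Hill equation.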
Chain of N-terminal Xaa-Pro-Lys N-methyltransferase 1 (Homo sapiens) (Q9BV86 whole entry, looked up): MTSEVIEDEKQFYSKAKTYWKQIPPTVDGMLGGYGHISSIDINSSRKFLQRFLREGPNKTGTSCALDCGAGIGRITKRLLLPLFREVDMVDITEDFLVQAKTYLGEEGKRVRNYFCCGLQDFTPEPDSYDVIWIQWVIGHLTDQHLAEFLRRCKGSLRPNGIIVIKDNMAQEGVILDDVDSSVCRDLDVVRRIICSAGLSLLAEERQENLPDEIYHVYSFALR

Assay [8] has as its target Cytochrome P450 3A4 (Homo sapiens) (UniProt P08684). Nature of the assay: Cytochrome P450 family 3 subfamily A member 4 (CYP3A4) small molecule antagonists: luciferase qHTS assay (AID 1645841; active = well fitted curve in the direction sought with a large enough effect in the repeat runs; an effect the other way counts as inactive or inconclusive; note: nearly all actives have a fitted effect of over 45% in size). In outline:
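Luminescent CYP3A4 activity readout: compounds plus enzyme-substrate mix 10 min at room temperature, reaction started with NADPH regenerating system for 1 h, stopped with detection reagent, read after 20 min. Ketoconazole served as control.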

From PubChem BioAssay (NCATS) come the findings set out here.

“And” between values parts separate entries of the source, which are not always exact repeats. Equal entries are not always repeated. Records with an inconclusive call do not appear. The source made the active and inactive calls. Unless noted, calls come from the whole dose curve; as a rule, active = well fitted curve in the direction sought with a large enough effect; inconclusive = small, poorly fitted or top-dose-only effect, or another doubt; inactive = no such curve, though single readings can be large; an effect the other way counts as inactive or inconclusive.

Chain of Calcium and integrin-binding protein 1 (Homo sapiens) (Q99828 whole entry, looked up): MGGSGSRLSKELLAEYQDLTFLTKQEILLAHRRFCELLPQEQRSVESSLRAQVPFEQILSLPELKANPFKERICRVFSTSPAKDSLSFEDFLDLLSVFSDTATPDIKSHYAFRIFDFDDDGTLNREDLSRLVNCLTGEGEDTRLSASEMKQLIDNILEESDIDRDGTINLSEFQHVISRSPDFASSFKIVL
Chain of Cytochrome P450 3A4 (Homo sapiens) (P08684 whole entry, looked up): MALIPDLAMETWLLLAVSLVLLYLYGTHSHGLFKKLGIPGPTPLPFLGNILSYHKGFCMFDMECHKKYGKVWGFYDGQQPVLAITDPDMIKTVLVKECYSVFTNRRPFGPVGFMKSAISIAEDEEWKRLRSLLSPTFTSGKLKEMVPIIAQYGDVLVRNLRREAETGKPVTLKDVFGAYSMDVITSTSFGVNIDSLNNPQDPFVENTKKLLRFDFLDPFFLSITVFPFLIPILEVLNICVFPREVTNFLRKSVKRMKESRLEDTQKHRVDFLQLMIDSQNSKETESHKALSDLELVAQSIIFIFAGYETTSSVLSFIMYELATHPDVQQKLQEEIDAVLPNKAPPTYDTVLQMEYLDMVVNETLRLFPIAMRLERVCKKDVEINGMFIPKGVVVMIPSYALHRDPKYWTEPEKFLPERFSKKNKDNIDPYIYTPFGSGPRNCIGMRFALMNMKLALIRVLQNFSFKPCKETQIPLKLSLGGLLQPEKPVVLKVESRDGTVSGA

As to `Cc1ccccc1C(=O)c1ccc(Nc2ccc(Br)cc2N)cc1Cl`, the Potency entry in assay [1] and in assay [2] was “inactive” each time. The Potency is 15.1 µM (active) in assay [3]; 10.7 µM (active) in assay [4]; 16.6 µM (active) and 5.78 µM (active) in assay [5]; 10.5 µM (active) and 9.2 µM (active) in assay [6].
For `CCN1CCC(n2cc(CNc3cc(Cl)c4ncc(C#N)c(Nc5ccc(F)c(Cl)c5)c4c3)nn2)CC1`, the Potency result in assay [1] and in assay [2] was “inactive” in each case. Further, the Potency in assay [3] is 12 µM (active); in assay [4], 7.56 µM (active); in assay [7], 10 µM (active); in assay [5] it was 23.5 µM (active); in assay [6] it was 18.6 µM (active).
For `COc1ccc(-c2cc3nccn3c(Nc3ncccc3C(N)=O)n2)cc1OC`, the Potency result in assay [1], in assay [2] and in assay [3] was “inactive” each time. In addition, the Potency was 5.35 µM (active) in assay [4], 0.649 µM (active) in assay [5] and 0.728 µM (active) in assay [6].
For `CCN1C[C@H](C)n2c(c(O)c3c(=O)n(Cc4ccc(F)c(Cl)c4)nc(C(=O)NC)c32)C1=O`, the Potency entry in assay [1], in assay [2], in assay [3], in assay [5] and in assay [6] was “inactive” throughout. Also, the Potency in assay [4] is 8.49 µM (active).
For the molecule `CC(C)C[C@@H](C(=O)N[C@H](C(=O)OC1CCCC1)c1ccccc1)[C@H](O)C(=O)NO`, the Potency entry in assay [1], in assay [2] and in assay [3] was “inactive” each time. Also, the Potency in assay [4] was 5.35 µM (active); in assay [5], 14.8 µM (active); in assay [6] it was 14.8 µM (active).
`Cn1c(=O)c(-c2c(Cl)cccc2Cl)cc2cnc(Nc3cccc(C(=O)O)c3)nc21`: the Potency result in assay [1], in assay [2], in assay [3], in assay [4], in assay [5] and in assay [6] was “inactive” each time.
`CC(C)(O)CC(=O)NCCn1ccc2ncnc(Nc3ccc(Oc4cccc(C(F)(F)F)c4)c(Cl)c3)c21`: the Potency result in assay [1] and in assay [2] was “inactive” each time. The Potency in assay [3] was 12 µM (active); in assay [4], 5.35 µM (active); in assay [5] it was 20.5 µM (active) and 11.8 µM (active); in assay [6], 20.5 µM (active) and 13.2 µM (active).
For `Cc1ccc2c(c1)c1c(n2CCc2ccc(C)nc2)CCN(C)C1`, the Potency entry in assay [1] and in assay [2] was “inactive” each time. The Potency in assay [3] was 8.49 µM (active); in assay [4] it was 10.7 µM (active); in assay [5], 14.5 µM (active).
Turning to `CN1CCC(COc2cnc(-c3cccc(Cn4nc(-c5cccc(C#N)c5)ccc4=O)c3)nc2)CC1`, the Potency result in assay [1], in assay [2] and in assay [3] was “inactive” each time. In addition, the Potency in assay [4] is 16.9 µM (active); in assay [5], 11.8 µM (active) and 16.3 µM (active); in assay [6], 10.5 µM (active) and 16.3 µM (active).
With `CC[C@H](C)C(=O)O[C@H]1C[C@H](O)C=C2C=C[C@H](C)[C@H](CC[C@@H](O)C[C@@H](O)CC(=O)O)[C@H]21`, the Potency entry in assay [1], in assay [2], in assay [3], in assay [4], in assay [5] and in assay [6] was “inactive” each time. Also, the call in assay [8] was inactive.
Take `C[C@H](c1ccc(F)cc1CCCC(=O)O)N(c1cc(F)ccc1F)S(=O)(=O)c1ccc(Cl)cc1`: the Potency entry in assay [1] and in assay [2] was “inactive” each time. The values for the Potency in assay [3] and in assay [4] were 16.9 µM (active) and 8.49 µM (active), respectively.
Regarding `CN(C)c1nc(Cc2ccc(NC(=O)c3ccc(C(F)(F)F)cc3)cc2)nc(N(C)C)c1CC(=O)O`, the Potency result in assay [1], in assay [2], in assay [3], in assay [4], in assay [5] and in assay [6] was “inactive” in each case.
`Cc1cnc(CNC(=O)c2c(=O)c3ccc(N4CCCN(C)CC4)nc3n3c2sc2ccccc23)cn1`: the Potency result in assay [1], in assay [2], in assay [3] and in assay [4] was “inactive” in each case. Also, the Potency in assay [5] was 0.152 µM (active); in assay [6], 0.121 µM (active).
For `Cc1ccccc1C(C(=O)NC1CCCCC1)N(C(=O)CNc1ccc(C#N)cc1)c1cccc(F)c1` (stereo unspecified), the Potency entry in assay [1], in assay [2], in assay [3], in assay [5] and in assay [6] was “inactive” each time. In addition, the Potency in assay [4] is 1.34 µM (active).
With `C[C@@H](N)c1ccc(C(=O)Nc2ccnc3[nH]ccc23)cc1`, the Potency result in assay [1], in assay [2], in assay [3] and in assay [4] was “inactive” in each case. The Potency in assay [5] was 9.34 µM (active); in assay [6], 4.17 µM (active).
As for `CN1[C@H]2CC[C@H]1CC(OC(=O)c1c[nH]c3ccccc13)C2` (stereo partly specified), the Potency entry in assay [1], in assay [2] and in assay [4] was “inactive” in each case. In addition, in assay [3], the Potency is 12 µM (active).
Turning to `Cc1cnc(-c2cc(N3CCN(C(=O)CCS(C)(=O)=O)CC3)ncc2Cl)c(C)c1`, the Potency entry in assay [1], in assay [2], in assay [3], in assay [5] and in assay [6] was “inactive” each time. For the same molecule, in assay [4], the Potency is 21.3 µM (active).
Take `Nc1ccc(-c2ccc3ncc4ccc(=O)n(-c5cccc(C(F)(F)F)c5)c4c3c2)cn1`: the Potency result in assay [1] and in assay [2] was “inactive” in each case. Moreover, the Potency in assay [3] is 23.9 µM (active); in assay [4], 2.13 µM (active); in assay [5] it was 14.8 nM (active) and 23.1 nM (active); in assay [6] it was 20.9 nM (active) and 18.4 nM (active).
For the molecule `O=C(c1ccc(F)c(F)c1Nc1ccc(I)cc1F)N1CC(O)([C@H]2CCCCN2)C1`, the Potency entry in assay [1], in assay [2] and in assay [4] was “inactive” throughout. Besides, the Potency in assay [3] is 3.01 µM (active).
In the case of `CNC(=O)[C@H](Cc1ccccc1)NC(=O)[C@H](CC(C)C)[C@H](CSc1cccs1)C(=O)NO`, the Potency result in assay [1], in assay [2], in assay [3], in assay [4], in assay [5] and in assay [6] was “inactive” each time.
For the molecule `O=C(Nc1ccc(OC(F)(F)F)cc1)c1sccc1NCc1ccnc2ccccc12`, the Potency entry in assay [1] and in assay [2] was “inactive” in each case. In addition, the Potency is 16.9 µM (active) in assay [3]; 7.56 µM (active) in assay [4]; 16.6 µM (active) and 14.6 µM (active) in assay [5]; 18.6 µM (active) in assay [6].
